An excerpt weighted towards active compounds, which were near 2.6% of everything screened.
p53 reactivation – mutant p53 re-activation in reporter cells; H1299 p53-A138V BP100-luciferase reporter, luminescence, 24 h; actives 0.063% (n = 320,000); Potency, µM (highest dose often 92.2 µM), inactives show at the highest dose activity change, positive = activation, usual class: activators; AID 504706; active = well fitted activation curve with a large enough effect; inconclusive = small, poorly fitted or top-dose-only effect; inactive = no such curve, though single readings can be large or run the other way; note: potency is the fitted concentration of half-maximal effect; % of control where 0% means no effect; nearly all actives have a fitted effect of over 45% in size
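H1299 (p53-null), stable ts p53-A138V + BP100-Luc; 1000 cells/well, Opti-MEM/10% FBS; cpd 4 pt, 1:5; 24 h, 37 deg C, 5% CO2; detection reagent 10 min RT; luminescence.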
TRPV1 agonist – human TRPV1 agonism | AID 540275 | Q8NER1 | activation, % at 8.33 µM | TRPV1-expressing cells, Fluo-8 calcium influx, agonist mode | actives 0.19% (n = 320,000); in the data active = activation above about 80%; inconclusive = between about 30% and that limit; note: 0% is about no effect
Target sequence (Q8NER1 whole entry, looked up): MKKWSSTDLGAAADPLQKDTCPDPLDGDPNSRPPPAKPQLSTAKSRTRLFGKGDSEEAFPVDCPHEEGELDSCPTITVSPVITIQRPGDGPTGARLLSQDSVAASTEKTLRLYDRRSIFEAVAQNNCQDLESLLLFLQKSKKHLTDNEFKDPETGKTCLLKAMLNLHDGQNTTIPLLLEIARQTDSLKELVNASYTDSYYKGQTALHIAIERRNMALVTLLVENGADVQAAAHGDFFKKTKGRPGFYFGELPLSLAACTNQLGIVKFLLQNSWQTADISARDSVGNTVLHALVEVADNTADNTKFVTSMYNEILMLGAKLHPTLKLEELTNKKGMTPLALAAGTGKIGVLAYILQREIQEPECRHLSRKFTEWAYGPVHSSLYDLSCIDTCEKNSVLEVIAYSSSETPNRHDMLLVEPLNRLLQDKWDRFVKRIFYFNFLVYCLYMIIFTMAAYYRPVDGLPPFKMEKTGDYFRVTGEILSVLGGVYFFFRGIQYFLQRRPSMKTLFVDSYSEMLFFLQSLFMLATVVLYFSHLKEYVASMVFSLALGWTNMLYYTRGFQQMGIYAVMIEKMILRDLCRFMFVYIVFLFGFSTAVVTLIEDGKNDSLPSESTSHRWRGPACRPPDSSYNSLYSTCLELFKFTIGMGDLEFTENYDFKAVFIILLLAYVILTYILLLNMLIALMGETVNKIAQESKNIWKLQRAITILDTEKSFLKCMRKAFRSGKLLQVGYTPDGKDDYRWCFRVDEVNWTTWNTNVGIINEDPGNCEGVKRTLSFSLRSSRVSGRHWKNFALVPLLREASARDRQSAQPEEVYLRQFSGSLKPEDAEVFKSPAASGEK
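Fluo-8 calcium influx in TRPV1-expressing cells, kinetic read (ex 480/em 520 nm). Compound added and read 3 min for agonist activity, followed by capsaicin at EC20 final and 2 min further read for enhancement.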
TRPV1 potentiator – enhances activation of the human vanilloid receptor TRPV1. Q8NER1. TRPV1-expressing cells, Fluo-8 calcium influx, capsaicin EC20 potentiation. potentiation, % at 8.33 µM. actives 0.02% (n = 320,000). AID 540277; in the data active = potentiation above about 80%; inconclusive = between about 30% and that limit; note: 0% is about no effect
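Fluo-8 calcium influx in TRPV1-expressing cells, kinetic read (ex 480/em 520 nm). Compound added and read 3 min for agonist activity, followed by capsaicin at EC20 final and 2 min further read for enhancement.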
KCNH2 WT inh – KCNH2 (human, wildtype) channel inhibition; Q12809; U2OS, BacMam KCNH2, thallium flux FluxOr; stronger effect = lower value; activity change, % at 1.84 µM; actives 0.37% (n = 340,000); AID 720551;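 active = maximum activity change below -70%; inconclusive = maximum activity change between -70% and -50%; inactive = maximum activity change above -50%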; note: % is set by controls: 0 for no effect and ±100 for the full control effect
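U2OS cells transduced with wild-type KCNH2 virus are loaded with FluxOr dye for 45 min, and thallium flux is measured in kinetic reads before and after stimulation buffer. Rate constants are normalized to DMSO controls.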
KCNH2 3.1 block – KCNH2 3.1 (human) potassium channel inhibition; U2OS KCNH2 3.1, thallium flux FluxOr; stronger effect = lower value; activity change, % (tested at about 1.8 µM); actives 0.95% (n = 340,000);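 active = maximum activity change below -70%; inconclusive = maximum activity change from -70% to -50%; inactive = maximum activity change above -50%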;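 note: thallium influx rate constant from kinetic fluorescence after stimulation buffer; % is set by controls: 0 for no effect and ±100 for the full control effect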
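Kinetic fluorescence (2 min after stimulation buffer) measures Tl+ influx through KCNH2 3.1 expressed by viral transduction in U2OS cells; the rate constant is normalized against DMSO controls serving as positive and negative references.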
ClpP mod – qHTS Assay for Activators of ClpP. ATP-dependent Clp protease proteolytic subunit (Bacillus subtilis (strain 168)), P80244. purified B. subtilis ClpP, FRET peptide cleavage, 20 min. Potency, µM (series often up to 57.5 µM), for the others: at the highest dose activity change, negative = active. actives 1.9% (n = 340,000). AID 651965, 2013; active = well fitted falling curve with a large enough effect; inconclusive = small, poorly fitted or top-dose-only effect; inactive = no such curve, though single readings can be large or run the other way; note: potency is the fitted concentration of half-maximal effect; the source files actives as falling curves though it sought activators and does not explain the sign; nearly all actives have a fitted effect of over 65% in size
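FRET quenching reversal measured ClpP activation: 10 microg/mL B. subtilis ClpP at pH 8 with the FRET-FV decapeptide, read at 430 nm after 320 nm excitation. The 20-min minus 0-min signal was scaled between DMSO/no-enzyme wells and ADEP (5.8 microM final).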
* hit, by the source's call; u = inconclusive; x = not tested or not shown; ! = not confirmed by another sample.

SMILES	p53 reactivation	TRPV1 agonist	TRPV1 potentiator	KCNH2 WT inh	KCNH2 3.1 block	ClpP mod
Cc1cc(C)cc(Cn2cc(CN3CC(N(C)C)CS3(=O)=O)nn2)c1 (stereo not drawn)	x	x	x	x	x	-1.9%
COc1ccccc1-c1nn2c(C(F)(F)F)nnc2s1	2.5%	u	-17.4	11.7	18.2	12.6µM*
CN1c2ccccc2C(C)(C)C12C=Cc1cc(O)ccc1O2 (stereo not drawn)	4.2%	-6.4	5.2	-20.0	-7.3	-1.0%
COc1ccc(NC(=O)C2(c3ccc(NC(=O)c4ccc(OC)cc4)cc3)CCCC2)cc1	-7.2%	-1.4	u	-5.0	23.1	28.2µM*
CC(C)C[C@H]1CN(CCCC[C@@H]2CNC(=O)C(=O)N2Cc2ccccc2)C(=O)C(=O)N1CCc1ccc(O)cc1	x	x	x	x	x	-0.4%
C=CCn1c(SC(C)C(=O)Nc2ccc(Cl)cn2)nnc1C1CC1 (stereo not drawn)	0.0%	-8.6	-7.8	4.5	-12.9	x
NS(=O)(=O)c1ccc(N/N=C/c2cn(-c3ccccc3)nc2-c2cccs2)cc1	6.3%	8.7	14.8	7.5	8.0	15.8µM*
Cc1ccc2c(c1)[nH]c1c(=O)n(CCCN3CCOCC3)cnc12	4.9%	x	x	4.4	39.6	28.2µM*
CCOc1ccc(CCNC(=O)CCc2c(C)nc3c4c(C)cc(C)nc4nn3c2C)cc1	x	x	x	x	x	-19.8%
COc1ccccc1OCC(=O)Nc1ccc(-c2nnc(-c3ccco3)o2)cc1	0.8%	-0.3	4.1	8.9	9.8	-0.7%
Cc1cc(-c2ccccc2)[nH]c(=O)c1S(=O)(=O)c1ccccc1	-3.7%	x	x	-21.1	7.4	14.1µM*
Cc1cccn2c(=O)nc(SCC(=O)N3CCCC3)nc12	0.7%	1.4	1.2	-7.6	2.7	x
O=C(CCc1nc2ccccc2[nH]1)NCc1ccc2c(c1)OCO2	4.6%	0.5	12.8	-12.9	-2.7	1.0%
CCOC(=O)C1=C(C)N=C2SC(C)C(=O)N2C1c1ccccc1 (stereo not drawn)	1.7%	3.8	-1.7	-8.5	-93.9*	1.1%
O=C(Nc1ccccc1-c1nnc(SCc2ccc(Cl)cc2Cl)o1)c1ccccc1	6.1%	-1.5	6.3	-3.5	-21.0	u
CCCNC(=O)c1ccc(N2CCC3(CC2)CC(c2cccc(Br)c2)=NO3)c(NC(=O)c2cccc(OC)c2)c1	8.7%	-2.0	-17.7	-40.1	-71.8*	u
CCCN(CCC)CCCNC(=O)c1cc2c(=O)[nH]c3ccccc3c2n1C	12.0%	1.5	1.4	-4.6	8.5	4.6%
CC1=C(C(=O)N2CCCCCC2)CC(CC(=O)NCCN2CCOCC2)C(=O)N1Cc1ccc(C(C)(C)C)cc1 (stereo not drawn)	x	x	x	x	x	-0.8%
Oc1ccc2c(c1)oc1cc(O)ccc12	u	-3.3	5.5	1.6	4.3	31.6µM*
CCN(CC)c1ccc2c(C)c(CO)c(=O)oc2c1	10.2%	1.2	-0.5	1.7	15.0	x
O=C(NCc1ccco1)c1c[nH]c2ccc(S(=O)(=O)N3CCOCC3)cc2c1=O	5.8%	4.8	-3.4	12.0	x	31.6µM*
Cc1ccc(S(=O)(=O)NCc2ccccc2)cc1C(=O)N(C)Cc1ccc(F)cc1	-4.4%	2.7	0.9	1.5	-12.6	1.3%
COc1ccccc1-c1ccc2c(c1)C(C)(Cc1cccc(C#N)c1)C(=O)N2 (stereo not drawn)	x	x	x	x	x	-2.4%
Cc1ccc2oc(-c3ccccc3)nc2c1	u	-2.3	-2.3	-3.1	-2.4	14.1µM*
O=C(CNC(=S)N(Cc1ccccc1)Cc1cccnc1)NC1CC1	-9.9%	1.9	5.0	-2.3	2.4	25.1µM*
SMILES	p53 reactivation	TRPV1 agonist	TRPV1 potentiator	KCNH2 WT inh	KCNH2 3.1 block	ClpP mod
O=C(Nc1nc2nccc(-c3ccccc3)n2n1)c1ccc(F)cc1	0.5%	-5.9	0.8	3.3	-4.4	28.2µM*
COCCN(CCOC)C(=O)c1c[nH]c2ccc(S(=O)(=O)N(C)c3ccc(F)cc3)cc2c1=O	-3.8%	-2.9	-1.2	12.9	20.3	31.6µM*
CCn1c(=N)c(C(=O)NC2CCCCC2)cc2c(=O)n3cc(C)ccc3nc21	x	x	x	x	x	3.8%
COc1ccc(OC(C)C(=O)Nc2ccc(F)cc2F)cc1 (stereo not drawn)	1.4%	6.1	3.1	-135.7*	-189.8*	x
CCOC(=O)c1[nH]c2ccccc2c1NC(=O)c1ccc(Br)cc1	x	x	x	x	x	-5.5%
S=c1nc(COc2ccccc2)[nH]c2ccccc12	u	0.5	10.1	-90.7*	-19.6	-1.9%
CCc1ccc(-c2cc(C(=O)N3N=C(C(F)F)CC3(O)C(F)F)c3ccccc3n2)cc1 (stereo not drawn)	u	13.3	-18.9	-2.9	-6.5	22.4µM*
Cc1ccc(C)c(N2CCN(C(=O)Cn3c(C)c4cnn(-c5ccccc5)c(=O)c4c3C)CC2)c1	x	x	x	x	x	-5.2%
COc1ccc(/C=C2\N=C(c3ccc(C)cc3)OC2=O)cc1	x	-0.9	3.8	-4.5	6.1	25.1µM*
COC(=O)c1ccc(C2=NOC(C)(c3sc(-c4ccccc4)nc3C)C2)cc1 (stereo not drawn)	7.0%	2.0	-0.3	-0.9	9.8	-7.4%
CCOC(=O)c1[nH]c2cc3c(cc2c1NC(=O)CN1CCCC1)OCO3	-3.3%	u	-6.0	2.8	11.7	0.6%
CC1(C)Cc2c(C#N)c(N3CCN(C(=O)c4ccccc4Cl)CC3)nc(-c3ccco3)c2CS1	-1.9%	-7.4	8.8	3.8	-12.0	28.2µM*
O=C(O/N=C\c1ccc(N2CCCCC2)c([N+](=O)[O-])c1)c1c(F)cccc1F	-3.2%	0.7	-6.4	-9.5	u	0.8%
O=C(CCC(=O)N1CCN(C2CCCCC2)CC1)Nc1nnc(C(F)(F)F)s1	1.8%	0.4	5.2	2.8	-1.0	12.6µM*
COc1cc(C)c2ccccc2n1	x	x	x	x	x	-15.6%
Cc1cc(-c2ccccc2)nc(Oc2cccc(C(F)(F)F)c2)c1S(C)(=O)=O	6.0%	2.7	5.5	-7.5	-27.4	35.5µM*
CCN1CCN(Cc2ccc(NC(=O)c3ccc(C)c(NC(=O)C(=O)c4c[nH]c5ccccc45)c3)cc2C(F)(F)F)CC1	-16.3%	-2.4	3.8	-131.7*!	-0.4	-6.8%
Cc1ccc(C)c(C(=O)CCC(=O)Nc2ccc(F)cc2)c1	-2.2%	u	-12.4	-6.1	-1.0	-2.5%
Nc1nc(CN2CCN(c3ccccn3)CC2)nc(Nc2ccc(F)cc2)n1	0.7%	1.0	2.7	-3.4	-89.0*	-13.2%
CCCC(C)Sc1nc2c([nH]1)c(=S)n(C)c(=O)n2C (stereo not drawn)	x	x	x	-157.2*	-15.0	-2.4%
CN(C)c1ccc(N=Cc2nc(-c3ccccc3)oc2O)cc1	4.8%	x	x	-15.4	-38.6	22.4µM*
CC(C)(C)NS(=O)(=O)c1ccc2nc(NC(=O)c3cccnc3)sc2c1	x	x	x	x	x	-3.2%
COc1cc(CNCc2c(C(=O)O)c(C)n(Cc3cccc(Cl)c3)c2C)cc(OC)c1OC	x	x	x	x	x	-5.4%
O=C(CCS(=O)(=O)c1nc(-c2cccs2)cc(C(F)(F)F)n1)Nc1ccc(F)c(Cl)c1	x	x	x	x	x	22.4µM*
Cc1cccc(C(=O)Nc2sc3c(c2C(=O)NC(C)C)CCCC3)c1	x	x	x	x	x	-3.1%
CCCCOc1ccc(C(O)(CCC)CCN2CCOCC2)cc1 (stereo not drawn)	-12.2%	18.9	-8.6	10.4	3.0	-0.8%
CC1(c2ccc3ccccc3c2)NC(=O)N(CC(=O)O)C1=O (stereo not drawn)	-3.2%	1.2	-1.4	2.7	0.0	x
